ChEMBL document CHEMBL3988442, “University of Dundee, Small-Polar-MMV Screening Library” (2021)
About 1,000 (1.4%) of roughly 69,000 compounds showed an effect of 50% or more. The entries come from a sample that favours strong results as a whole.

Tested on: Leishmania donovani
Assay: Leishmania intramacrophage assay
Format: functional, organism-based
Set-up: scale not given: in the data most compounds retested in dose-response had high values

SMILES	Percent Effect (30 µM, 30.03 µM) [%]	Percent Effect (30.3 µM, […]) [%]
Oc1cccc2ccc(CN3CCC4(CCNCC4)C3)nc12	–	61.55
Cc1oncc1C(=O)N1CC[C@H]2[C@H](C[C@@H](CN3CCCC3)N2C)C1.O=C(O)C(F)(F)F.O=C(O)C(F)(F)F	–	25.5
CCS(=O)(=O)NC[C@]12COC[C@H]1CN(Cc1cccnc1OC)C2.O=C(O)C(F)(F)F.O=C(O)C(F)(F)F	–	-3.146
CC(Cc1cccc(F)c1)NCc1cnc(N2CCN(C)CC2)nc1 (stereo not given)	–	97.99
Cc1ccc(O[C@@H]2C[C@H]3CN(C(=O)Cc4ccccn4)CCN3C2)cc1.O=C(O)C(F)(F)F.O=C(O)C(F)(F)F	–	11.94
Cl.NC(=O)N1CC2(CCNCC2)c2cc(Cl)ccc21	2.936	–
Cl.Cl.Fc1ccc2c(c1)C1(CCNCC1)CC2NC1CC1 (stereo not given)	–	27.52
Fc1cnccc1CN1CCC2(CCNCC2)C1	–	25.89
Cc1cccc(-c2ncc(CNC(C)Cc3ncccc3C)cn2)c1 (stereo not given)	–	-19.51
Cc1cc(N2CCC(NC(C)Cc3ccsc3)CC2)nc(N)n1 (stereo not given)	–	71.35
Fc1cnc(N2CCCC3(CCN(Cc4ccoc4)C3)C2)nc1.O=C(O)C(F)(F)F.O=C(O)C(F)(F)F (stereo not given)	–	13.62
COCC1CC2(CCN(CC3CC3)CC2)CN1Cc1ccccn1.O=C(O)C(F)(F)F.O=C(O)C(F)(F)F (stereo not given)	–	40.82
CC(C)N(C)Cc1cncc2c1CCN(Cc1cccs1)C2.Cl.Cl.Cl	–	7.349
O=C(O)C(F)(F)F.O=C1Nc2ccccc2C12CCN(Cc1nccs1)CC2	–	18.81
CCc1ncc(CN(CCc2ccccc2)Cc2cccs2)cn1.O=C(O)CC(O)(CC(=O)O)C(=O)O	–	-1.419
Cc1cccc(C)c1NC(=O)CNC(C)Cc1ccsc1 (stereo not given)	–	11.71
Cc1noc(C)c1CN1CC[C@H]2C[C@@H](c3nccs3)O[C@@H]2C1	15.1	–
Cc1cc(N2CCC(NC(C)Cc3ccsc3)CC2)nc(C)n1 (stereo not given)	–	70.01
Cc1cc(CC(C)NC2CCN(CC(C)C)CC2)[nH]n1 (stereo not given)	–	19.46
O=C(O)C(F)(F)F.O=C(O)C(F)(F)F.c1cncc(OC[C@@]23CCO[C@@H]2CCN(Cc2cccs2)C3)c1	–	13.49
Cc1cccc(-c2ncc(CNC(C)Cc3ccncc3)cn2)c1 (stereo not given)	–	-22.9
Cc1cc(CC(C)NC2CCSCC2)[nH]n1 (stereo not given)	–	3.441
CCOC(=O)N1CCC(NC(C)Cc2cc(C)n[nH]2)CC1 (stereo not given)	–	11.64
c1ccc(-c2ncc(CN3CCC4(CCNCC4)C3)cn2)cc1	–	24.37
Cc1ccc(CN2CCO[C@H]3[C@@H](OCc4cccnc4)CC[C@@H]32)o1.O=C(O)C(F)(F)F.O=C(O)C(F)(F)F	–	19.54
